From ChEMBL document CHEMBL3988442, “University of Dundee, Small-Polar-MMV Screening Library” (2021) come the findings set out here.

Design in all cases: scale not given: direction of the effect not stated beside the values
In test [1] the target is Protein translocase subunit SecA (Escherichia coli (strain K12)) (UniProt P10408). In words: Assay to Identify E. coli SecA ATPase Inhibitors. It is filed as functional. The settings on record: 30 µM.
The target in test [2] is T1, Ubiquitin-activating enzyme e1, putative (Leishmania donovani (strain BPK282A1)) (UniProt E9BSI1).
T1 sequence (whole entry): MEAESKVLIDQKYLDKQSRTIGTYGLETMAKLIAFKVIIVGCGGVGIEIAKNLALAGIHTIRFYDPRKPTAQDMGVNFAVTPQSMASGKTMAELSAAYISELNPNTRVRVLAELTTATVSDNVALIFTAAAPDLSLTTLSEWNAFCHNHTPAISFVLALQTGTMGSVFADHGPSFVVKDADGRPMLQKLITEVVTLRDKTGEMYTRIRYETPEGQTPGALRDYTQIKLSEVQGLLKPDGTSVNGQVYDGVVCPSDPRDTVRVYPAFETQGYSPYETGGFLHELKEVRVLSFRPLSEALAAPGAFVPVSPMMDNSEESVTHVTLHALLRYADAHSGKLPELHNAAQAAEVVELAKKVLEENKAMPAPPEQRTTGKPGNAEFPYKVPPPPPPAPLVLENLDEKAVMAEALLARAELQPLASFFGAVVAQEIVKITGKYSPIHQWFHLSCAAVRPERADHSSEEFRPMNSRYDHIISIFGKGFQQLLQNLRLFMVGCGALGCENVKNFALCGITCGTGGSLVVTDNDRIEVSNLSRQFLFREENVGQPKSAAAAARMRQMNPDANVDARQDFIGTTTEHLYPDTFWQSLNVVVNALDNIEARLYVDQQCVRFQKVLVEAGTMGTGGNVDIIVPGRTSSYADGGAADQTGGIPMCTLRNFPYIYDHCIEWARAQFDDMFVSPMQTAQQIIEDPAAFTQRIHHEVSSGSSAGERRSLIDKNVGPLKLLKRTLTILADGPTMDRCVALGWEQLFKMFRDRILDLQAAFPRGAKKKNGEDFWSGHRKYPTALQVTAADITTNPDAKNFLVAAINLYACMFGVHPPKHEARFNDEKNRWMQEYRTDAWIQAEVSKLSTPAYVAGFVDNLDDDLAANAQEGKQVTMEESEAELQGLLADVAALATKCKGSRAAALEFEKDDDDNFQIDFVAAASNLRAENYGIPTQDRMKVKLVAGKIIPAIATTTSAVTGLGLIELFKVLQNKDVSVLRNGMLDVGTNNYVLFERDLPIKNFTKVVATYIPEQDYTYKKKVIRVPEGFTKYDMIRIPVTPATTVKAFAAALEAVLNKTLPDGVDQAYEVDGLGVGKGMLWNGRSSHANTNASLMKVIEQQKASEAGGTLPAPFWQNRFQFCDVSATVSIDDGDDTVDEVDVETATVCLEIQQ
The test is described as follows: Leishmania donovani Ubiquitin Activating Enzyme (LdE1). The format is functional. The settings on record: 30 µM.

Test [3] has as its target AMP-activated protein kinase, AMPK (Homo sapiens) (UniProt P54646+O43741+P54619+Q9UGJ0+Q9Y478+Q13131+Q9UGI9). In words: AMP-dependent Kinase enzyme assay. An in vitro enzyme assay that detects ADP turnover that is directly proportional to AMPK activity. This uses naive AMPK that is activated during the assay with MK-8722. It is filed as functional. The settings on record: 30 µM.

Test [4] concerns the target Sialic acid-binding Ig-like lectin 9 (Homo sapiens) (UniProt Q9Y336). In words: Hs-Siglec9 ALPHAscreen SOP 20170721. The settings on record: 10 µM.
Another test concerns Trypanosoma cruzi. In words: Trypanosoma cruzi phosphomannomutase and mannose-1-phosphate guanylyltransferase assay. The conditions noted are these: 10 µM. The format is functional.
Test [5] has as its target T2, Arginase-2, mitochondrial (Homo sapiens) (UniProt P78540).
T2 sequence (whole entry): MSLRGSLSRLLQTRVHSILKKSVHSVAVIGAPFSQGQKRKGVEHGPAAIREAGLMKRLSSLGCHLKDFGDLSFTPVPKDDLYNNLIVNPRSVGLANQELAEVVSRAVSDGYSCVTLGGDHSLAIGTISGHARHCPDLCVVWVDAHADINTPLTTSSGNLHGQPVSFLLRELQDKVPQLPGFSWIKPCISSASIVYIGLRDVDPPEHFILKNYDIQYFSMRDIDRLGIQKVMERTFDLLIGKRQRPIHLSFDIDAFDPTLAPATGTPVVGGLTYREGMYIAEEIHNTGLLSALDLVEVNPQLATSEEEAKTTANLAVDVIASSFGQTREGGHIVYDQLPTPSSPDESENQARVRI
The test is described as follows: in vitro enzyme assay to detect the production of urea directly proportional to the activity of Arginase II. Also: in the data most compounds retested in dose-response had high values. The format is functional. The conditions noted are these: 33.3 µM.

In test [6] the target is T3, Proteasome subunit beta (Trypanosoma cruzi) (UniProt O96673).
T3 sequence (whole entry): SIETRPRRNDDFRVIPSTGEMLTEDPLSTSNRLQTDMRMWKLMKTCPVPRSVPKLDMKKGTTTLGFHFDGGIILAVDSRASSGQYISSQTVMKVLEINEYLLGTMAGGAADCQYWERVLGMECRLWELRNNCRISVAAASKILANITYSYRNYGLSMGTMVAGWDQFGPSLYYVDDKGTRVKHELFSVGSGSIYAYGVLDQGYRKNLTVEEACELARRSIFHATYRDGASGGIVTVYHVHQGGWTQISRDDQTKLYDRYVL
The test is described as follows: Trypanosoma cruzi proteasome chymotrypsin-like activity (TcProtChymo) assay. Also: in the data most compounds retested in dose-response had high values. It is filed as functional. The settings on record: 9.37 µM.

A further test is filed under the species Homo sapiens. In words: To identify inhibition of the IFN signalling (Jak-Stat) pathway via expression of an eGFP reporter gene under the control of an IFN-stimulated response element (ISRE) containing MxA promoter. It is filed as functional. The settings on record: 30 µM.
Test [7] addresses T4, Tyrosyl-tRNA synthetase, putative (Trypanosoma cruzi (strain CL Brener)) (UniProt Q4DSP6).
T4 sequence (whole entry): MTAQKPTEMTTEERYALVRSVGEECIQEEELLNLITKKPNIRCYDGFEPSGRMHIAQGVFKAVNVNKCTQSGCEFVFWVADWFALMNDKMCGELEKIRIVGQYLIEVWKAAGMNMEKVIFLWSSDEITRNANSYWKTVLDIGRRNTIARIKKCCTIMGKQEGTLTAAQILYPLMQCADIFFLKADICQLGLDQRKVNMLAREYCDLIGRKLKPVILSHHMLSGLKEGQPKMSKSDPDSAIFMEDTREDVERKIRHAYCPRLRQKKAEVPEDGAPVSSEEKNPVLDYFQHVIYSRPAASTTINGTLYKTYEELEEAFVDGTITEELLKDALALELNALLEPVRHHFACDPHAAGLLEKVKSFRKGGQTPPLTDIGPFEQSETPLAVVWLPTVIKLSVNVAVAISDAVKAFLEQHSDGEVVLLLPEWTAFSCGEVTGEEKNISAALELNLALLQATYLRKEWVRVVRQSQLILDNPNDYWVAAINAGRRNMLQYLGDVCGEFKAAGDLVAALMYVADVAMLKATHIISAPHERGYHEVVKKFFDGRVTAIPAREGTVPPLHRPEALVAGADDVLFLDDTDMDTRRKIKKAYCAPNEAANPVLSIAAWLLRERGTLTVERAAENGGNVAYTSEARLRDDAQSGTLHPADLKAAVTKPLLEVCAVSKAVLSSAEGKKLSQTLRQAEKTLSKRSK
In words: Trypanosoma cruzi tyrosyl tRNA synthetase (TcYRS) _High Tyrosine SOP. Also: in the data most compounds retested in dose-response had high values. It is filed as functional. The conditions noted are these: 30 µM.

For test [8], the target named is T4, Tyrosyl-tRNA synthetase, putative (Trypanosoma cruzi (strain CL Brener)). In words: Trypanosoma cruzi tyrosyl tRNA synthetase (TcYRS) SOP. It is filed as functional. The settings on record: 30 µM.
Test [9] deals with Chromo domain-containing protein 1 (Saccharomyces cerevisiae (strain ATCC 204508 / S288c) (Baker's yeast)) (UniProt P32657). The test is described as follows: ScCHD-1 Enzyme Inhibition Assay. Also: in the data most compounds retested in dose-response had high values. It is filed as functional. The settings on record: 30 µM.

Structures are written as SMILES. For some of these results: Potency and affinity values are given separately.

Sequence of Sialic acid-binding Ig-like lectin 9 (Homo sapiens) (Q9Y336 whole entry): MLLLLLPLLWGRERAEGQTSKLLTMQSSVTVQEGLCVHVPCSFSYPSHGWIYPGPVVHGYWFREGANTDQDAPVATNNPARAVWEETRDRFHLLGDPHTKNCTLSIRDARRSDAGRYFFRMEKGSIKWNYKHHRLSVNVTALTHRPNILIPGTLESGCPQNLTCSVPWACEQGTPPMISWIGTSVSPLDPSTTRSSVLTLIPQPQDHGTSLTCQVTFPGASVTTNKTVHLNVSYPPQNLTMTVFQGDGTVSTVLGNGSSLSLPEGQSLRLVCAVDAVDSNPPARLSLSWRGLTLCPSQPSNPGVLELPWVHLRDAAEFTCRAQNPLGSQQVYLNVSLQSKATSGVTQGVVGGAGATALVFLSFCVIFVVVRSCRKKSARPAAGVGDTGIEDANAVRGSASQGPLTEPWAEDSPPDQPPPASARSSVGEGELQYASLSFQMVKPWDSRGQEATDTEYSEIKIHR
Sequence of Chromo domain-containing protein 1 (Saccharomyces cerevisiae (strain ATCC 204508 / S288c) (Baker's yeast)) (P32657 whole entry, the tested form may be a part): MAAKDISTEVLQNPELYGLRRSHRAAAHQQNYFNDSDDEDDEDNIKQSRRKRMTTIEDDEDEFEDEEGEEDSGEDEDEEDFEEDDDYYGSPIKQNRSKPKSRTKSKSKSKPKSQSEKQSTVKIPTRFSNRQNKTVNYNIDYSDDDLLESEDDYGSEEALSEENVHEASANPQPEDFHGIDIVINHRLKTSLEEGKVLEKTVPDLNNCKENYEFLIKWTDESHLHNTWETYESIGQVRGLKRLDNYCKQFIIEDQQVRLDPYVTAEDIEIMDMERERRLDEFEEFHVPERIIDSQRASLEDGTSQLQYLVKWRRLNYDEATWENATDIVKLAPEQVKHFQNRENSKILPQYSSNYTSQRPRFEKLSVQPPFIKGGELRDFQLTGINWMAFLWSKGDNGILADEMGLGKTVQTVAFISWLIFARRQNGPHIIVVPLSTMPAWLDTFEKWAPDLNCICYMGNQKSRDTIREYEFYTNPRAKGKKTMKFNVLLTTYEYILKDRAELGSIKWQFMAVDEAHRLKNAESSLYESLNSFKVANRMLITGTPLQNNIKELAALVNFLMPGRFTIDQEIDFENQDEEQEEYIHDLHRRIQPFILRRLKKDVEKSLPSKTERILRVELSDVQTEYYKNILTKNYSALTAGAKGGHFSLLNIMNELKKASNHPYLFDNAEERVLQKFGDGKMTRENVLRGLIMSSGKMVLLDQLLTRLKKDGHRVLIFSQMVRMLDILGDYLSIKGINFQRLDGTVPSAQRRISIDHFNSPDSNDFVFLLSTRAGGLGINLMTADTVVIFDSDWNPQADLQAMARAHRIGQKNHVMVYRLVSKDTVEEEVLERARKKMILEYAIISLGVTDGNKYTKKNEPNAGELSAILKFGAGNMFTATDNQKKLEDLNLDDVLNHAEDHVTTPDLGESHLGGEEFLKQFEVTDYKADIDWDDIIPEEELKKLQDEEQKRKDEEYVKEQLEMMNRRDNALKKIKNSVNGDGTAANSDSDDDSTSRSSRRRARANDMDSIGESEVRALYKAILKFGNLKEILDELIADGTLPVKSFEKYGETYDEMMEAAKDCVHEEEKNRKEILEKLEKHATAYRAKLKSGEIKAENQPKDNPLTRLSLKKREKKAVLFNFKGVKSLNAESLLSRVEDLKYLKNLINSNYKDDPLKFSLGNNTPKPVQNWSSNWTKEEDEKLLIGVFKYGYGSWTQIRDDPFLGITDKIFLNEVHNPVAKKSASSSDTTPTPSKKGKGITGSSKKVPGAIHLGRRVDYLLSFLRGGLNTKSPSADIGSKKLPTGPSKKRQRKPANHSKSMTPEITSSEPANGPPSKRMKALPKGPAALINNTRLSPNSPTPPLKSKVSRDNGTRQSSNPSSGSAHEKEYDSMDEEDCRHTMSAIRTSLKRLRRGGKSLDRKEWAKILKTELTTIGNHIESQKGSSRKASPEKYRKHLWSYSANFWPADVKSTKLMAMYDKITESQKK
Sequence of Protein translocase subunit SecA (Escherichia coli (strain K12)) (P10408 whole entry): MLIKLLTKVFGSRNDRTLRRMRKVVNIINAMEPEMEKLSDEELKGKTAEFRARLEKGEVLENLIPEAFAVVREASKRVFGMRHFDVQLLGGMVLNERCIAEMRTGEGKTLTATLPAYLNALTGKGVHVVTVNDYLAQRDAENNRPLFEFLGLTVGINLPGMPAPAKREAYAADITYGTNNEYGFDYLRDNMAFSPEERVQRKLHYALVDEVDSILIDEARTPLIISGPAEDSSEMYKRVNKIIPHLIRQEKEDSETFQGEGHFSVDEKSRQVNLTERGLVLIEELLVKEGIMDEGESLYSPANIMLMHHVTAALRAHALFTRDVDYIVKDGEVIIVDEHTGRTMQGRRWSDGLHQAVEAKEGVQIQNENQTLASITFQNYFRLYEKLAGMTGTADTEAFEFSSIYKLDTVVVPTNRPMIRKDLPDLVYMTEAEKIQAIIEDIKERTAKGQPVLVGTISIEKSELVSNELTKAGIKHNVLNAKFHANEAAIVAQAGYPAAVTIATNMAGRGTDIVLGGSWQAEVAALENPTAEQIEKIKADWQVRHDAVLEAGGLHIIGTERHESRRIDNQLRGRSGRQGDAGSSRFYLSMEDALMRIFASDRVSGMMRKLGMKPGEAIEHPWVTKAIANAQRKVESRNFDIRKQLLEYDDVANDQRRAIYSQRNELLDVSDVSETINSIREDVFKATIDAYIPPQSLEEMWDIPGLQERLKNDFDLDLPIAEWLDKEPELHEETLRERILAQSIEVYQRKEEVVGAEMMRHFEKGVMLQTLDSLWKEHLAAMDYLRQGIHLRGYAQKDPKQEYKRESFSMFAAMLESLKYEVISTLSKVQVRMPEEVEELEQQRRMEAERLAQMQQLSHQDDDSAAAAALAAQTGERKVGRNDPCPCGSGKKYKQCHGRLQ

Take `c1ccc(Cn2cc3c(n2)C(COCC2CC2)OCC3)nc1` (stereo not drawn): the Percent Effect in test [1] is 3.09%; in [2], 10.4%; in [3], -0.118%; in test [4], -14.8%; with Trypanosoma cruzi, -4.24%; in [5], 3.23%. Besides, the Percent Effect was 12.4% in [6]; 8.69% in the test listed under Homo sapiens; 1.06% in [7]; 6.41% in test [8]; -7.74% in test [9].
With `CCc1nc(CN2CCCC(NCc3cc(C)no3)C2)no1` (stereo not drawn), the Percent Effect is -1.34% in test [1]; -28.6% in test [2]; 1.07% in test [3]; -1.38% in test [4]; 3.82% in the test with Trypanosoma cruzi; -3.16% in [5]. The Percent Effect was 5.42% in test [6]; 5.74% in the test filed under Homo sapiens; 3.81% in test [7]; 7.06% in test [8]; -11.5% in [9].
`O=C(CCc1ccccc1)N1CCn2cc(CN3CCCC3)nc2C1`: the Percent Effect in [1] was 0.2%; in test [2] it was 5.2%; in test [3], -2.41%; in [4], 2.78%; with Trypanosoma cruzi, -1.08%; in test [5] it was -3.23%. The Percent Effect was 11.8% in [6]; 7.71% in the test filed under Homo sapiens; 12.7% in [7]; 16.7% in test [8]; -2.74% in test [9].
For `Cc1cccc(-n2c(C)cc(C(=O)N3CCn4c(C)nnc4C3)c2C)c1`, the Percent Effect is -3.26% in test [1]; 10.5% in [2]; -12.3% in test [3]; 9.36% in test [4]; 2.15% with Trypanosoma cruzi; -3.6% in test [5]. The Percent Effect is 7.19% in [6]; 3.33% in the test listed under Homo sapiens; 11.3% in test [7]; 16.1% in test [8]; -0.518% in [9].
As to `Cc1ccc(N2CC[C@H]3C[C@@H](C(=O)N4CCOCC4)O[C@H]3C2)nn1`, the Percent Effect in test [1] was -2.71%; in test [2], 13.5%; in [3] it was -1.79%; in test [4] it was -1.51%; in the test on Trypanosoma cruzi, -0.293%; in [5], -0.319%. Moreover, the Percent Effect in [6] is 11.6%; in the test filed under Homo sapiens, -4.87%; in test [7], 10.8%; in [8], 15.4%; in [9], -1.79%.
Regarding `c1coc(-c2noc(CN3CCCC(Cn4cncn4)C3)n2)c1` (stereo not drawn), the Percent Effect in [1] is -6.64%; in [2], 7.59%; in test [3], -3.53%; in test [4] it was 4.26%; in the test on Trypanosoma cruzi it was 6.14%; in test [5] it was -3.04%. The Percent Effect in test [6] is 2.05%; in the test filed under Homo sapiens, 3.63%; in test [7], -1.48%; in [8], 11.4%; in test [9], -5.56%.
As to `Cc1cnc(C(=O)N2CCc3ncnc(C)c3CC2)cn1`, the Percent Effect in test [1] was -2.65%; in [2] it was 0%; in test [3], -0.0548%; in [4], 5.51%; in the test with Trypanosoma cruzi, -1.39%; in test [5], -2.79%. The Percent Effect in [6] is 15.8%; in the test listed under Homo sapiens, 19.6%; in test [7] it was 2.08%; in test [8] it was 11.1%; in test [9] it was -2.02%.
Consider `COCCn1cc(C(=O)N2CCCC2c2cc(C)no2)ccc1=O` (stereo not drawn), for which the Percent Effect in test [1] is -2.03%; in [2], 8.11%; in [3] it was 1.75%; in test [4], 2.51%; in the test with Trypanosoma cruzi, -0.965%; in [5], 2.38%. The Percent Effect is 9.48% in [6]; 1.94% in the test filed under Homo sapiens; 7.94% in test [7]; 12.2% in test [8]; -3.51% in [9].
